Reference: PubChem BioAssay (NCATS)
The source made the active and inactive calls. Calls follow the shape of the full dose curve.

test: Cell Proliferation Assay Versus the ED40515 IL2 Dependent ATL cell lines (AID 1053195); settings: ED40515 IL2-dependent ATL cells
Source text: Adult T-cell leukemia (ATL) develops in individuals infected with human T-cell lymphotropic virus-1 (HTLV-1). Clinically, ATL is subclassified into four subtypes: smoldering, chronic, lymphomatous, and acute. Two autocrine loops (IL-2/IL-2Ralpha and IL-15/IL-15Ralpha) and one paracrine stimulation loop that involves IL-9 expression by ATL cells and IL-9Ralpha expression on monocytes are required to maintain viability and proliferation in the smoldering and chronic forms of the disease. These assays examined the differential response profiles for the MIPE library of approved and investigational drugs versus an IL2 dependent and independent matched ATL cell line, with the current submission examining the differential response profiles for drugs on an IL2 dependent matched ATL cell line.
Plate log growing ED40515 +IL2 cells: 1000cells/ well in 5uL phenol red free RPMI +5% FBS +1x p/s, Glutamine using 1536 well white griener tissue culture plates and multidrop cassette acoustic dispensing Columns 1 and 3 DMSO Columns 2 and 4, 9.2 uM Bortezomib Incubate 48 hours for celltiter glo 37C with 5%CO2 and 95% humidity with low evaporation lids Dispense 3 uL per well of cell titer glo with multidrop Incubate for 15 minutes at RT Read on VL/2 using Luminesence Wheel (Filter A)

Structure (SMILES) | Potency
COC1(CS(=O)c2ccccc2)CCN(CCc2c[nH]c3ccc(F)cc23)CC1 (stereo not given) | 23.5 µM (active)
CN(C)CCN(C)CCc1ccc(Cl)c(Cl)c1 | 16.6 µM (active)
CNC(=O)c1ccc(N2C(=S)N(c3ccc(C#N)c(C(F)(F)F)c3)C(=O)C23CCC3)cc1F | 20.9 µM (active)
CC(O)(CS(=O)(=O)c1ccc(F)cc1)C(=O)Nc1ccc(C#N)c(C(F)(F)F)c1 (stereo not given) | 14.8 µM (active)
O=c1c(O)c(-c2ccc(O)c(O)c2)oc2cc(O)cc(O)c12 | 16.6 µM (active)
C[C@]12CCC(=O)C(O)=C1CC[C@@H]1[C@@H]2CC[C@]2(C)C(=O)CC[C@@H]12 | 0.059 µM (active)
Cc1cc(SCc2sc(-c3ccc(C(F)(F)F)c(F)c3)nc2C)ccc1OCC(=O)O | 18.7 µM (active)
Cn1cc(C2=C(c3cn(C4CCN(Cc5ccccn5)CC4)c4ccccc34)C(=O)NC2=O)c2ccccc21 | 14.8 µM (active)
CNC(=O)N1N=C(c2ccc(N)cc2)c2cc3c(cc2CC1C)OCO3 (stereo not given) | 14.8 µM (active)
C[C@@H]1[C@@H](CC(C[C@H]2O[C@@H]3O[C@]4(C)CC[C@@H]5[C@H](C)CC[C@@H]([C@H]2C)[C@@]35OO4)C[S+](=O)([O-])c2ccc(COC(=O)N(C)C)cc2)O[C@@H]2O[C@]3(C)CC[C@H]4[C@H](C)CC[C@@H]1[C@@]24OO3 (stereo not given in full) | 0.0166 µM (active)
CCCCC/C=C\C/C=C\C/C=C\C/C=C\CCCC(=O)NC1CC1 | 16.6 µM (active)
CC1=C2C[C@@H]3[C@@H](CC=C4C[C@@H](O)CC[C@@]43C)[C@@H]2CC[C@]12O[C@H]1C[C@H](C)CN[C@H]1[C@H]2C | 16.6 µM (active)
C[C@@H]1[C@@H](C(=O)C[C@H]2O[C@@H]3O[C@]4(C)CC[C@@H]5[C@H](C)CC[C@@H]([C@H]2C)[C@@]35OO4)O[C@@H]2O[C@]3(C)CC[C@H]4[C@H](C)CC[C@@H]1[C@@]24OO3 | 0.0066 µM (active)
CC(C)n1c(C=C[C@H](O)C[C@H](O)CC(=O)O)c(-c2ccc(F)cc2)c2ccccc21 | 0.209 µM (active)
O=C(O)C(=O)c1cn(Cc2ccccc2)c2ccc(-c3ccc(OC(F)(F)F)cc3)cc12 | 20.9 µM (active)
